# Source: PubChem BioAssay
# GPR151 ag = activates the human receptor GPR151; Q8TDV0; PathHunter beta-arrestin GPR151 cells, luminescence; activation, % at 11.2 µM; 650,000 compounds, 1% hits; AID 1508602; in the data active = activation above about 4.9%;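 also: 0% = median of compound wells and 100% = cells with positive control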
# TEAD-YAP block = TEAD-YAP interaction inhibition; HEK-TIYL cells, TEAD-Gal4/YAP UAS-luciferase luminescence; inhibition, % at 9.12 µM; 640,000 compounds, 1.4% hits; in the data active = inhibition above about 32%;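 also: 0% = median of test compound wells and 100% = reference inhibitor wells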
# FBW7 activator = activators of human E3 ligase FBW7 | normalized activity (activation), % at 26.1 µM | Q969H0 | AlphaScreen FBW7–phospho-cyclin E peptide binding, activator screen | AID 1259310 | 650,000 compounds, 0.13% hits; in the data active = normalized activity above about 1.9%;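 also: purified mutant Fbw7 with reduced substrate affinity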
# MITF primary = inhibitors of human MITF; O75030; AlphaScreen MITF homodimerization, bead proximity signal; inhibition, % at 2.6 µM; 650,000 compounds, 0.91% hits; in the data active = inhibition above about 50%;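 also: 0% = vehicle wells with protein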
# Target sequence (O75030 whole entry, looked up): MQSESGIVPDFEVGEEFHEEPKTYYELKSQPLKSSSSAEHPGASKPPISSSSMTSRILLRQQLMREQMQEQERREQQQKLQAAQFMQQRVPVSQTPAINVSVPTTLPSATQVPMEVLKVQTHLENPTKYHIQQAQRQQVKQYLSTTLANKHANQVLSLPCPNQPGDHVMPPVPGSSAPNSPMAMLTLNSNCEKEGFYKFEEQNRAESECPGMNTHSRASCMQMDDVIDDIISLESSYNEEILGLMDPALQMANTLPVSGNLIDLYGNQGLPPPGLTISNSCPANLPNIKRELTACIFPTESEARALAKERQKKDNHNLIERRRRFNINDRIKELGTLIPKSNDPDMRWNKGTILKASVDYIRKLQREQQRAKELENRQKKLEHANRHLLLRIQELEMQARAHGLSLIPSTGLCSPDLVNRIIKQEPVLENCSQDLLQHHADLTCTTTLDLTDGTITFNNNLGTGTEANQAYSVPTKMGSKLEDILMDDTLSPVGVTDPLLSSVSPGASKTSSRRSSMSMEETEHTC
# MITF inh conf = human MITF inhibition, confirmation; AlphaScreen MITF homodimerization, biotin/His-MITF beads; 4,700 compounds, 16% hits; inhibition, % at 2.6 µM; AID 1259372; shares compounds with MITF primary;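 active = inhibition above a cutoff derived from the DMSO control wells, cut at about 28% in these data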;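 also: 0% = MITF dimer wells with DMSO only; inhibitors lower the bead chemiluminescence by keeping MITF from dimerizing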
# AlphaScreen DR = AlphaScreen optical interference, dose response counter-screen | IC50, µM | AlphaScreen optical interference counterscreen, cell-free | shares compounds with MITF primary | 480 compounds, 6% hits; call rule not given here
# AS interf ctr = counter-screen: compounds optically interfering with AlphaScreen; LysRS AlphaScreen counterscreen, signal interference, triplicate; inhibition, % at 2.6 µM; 4,700 compounds, 7.6% hits; AID 1259376; shares compounds with MITF primary;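 active = inhibition above a cutoff derived from the DMSO control wells, cut at about 30% in these data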
# * = called active by the depositor; nt = not tested or not shown. The list is not random: actives were taken first. Their share in the collection is about 3.5%.
SMILES,GPR151 ag,TEAD-YAP block,FBW7 activator,MITF primary,MITF inh conf,AS interf ctr,others
O=C(CNCCCO)Nc1ccccc1N1CCCCC1,0,-2,0,57*,7,18,
CCN(CC)c1ccc2cc(Cl)c(=O)oc2c1,0,-14,1,-27,nt,nt,
Cc1cc(Br)cc2c(C3=c4ccccc4=NC3=O)c(O)[nH]c12,2,2,0,13,nt,nt,
COc1ccc(OC)c(CN2CCN(Cc3cccc(Cl)c3)CC2)c1,-1,-2,0,73*,7,9,
C=CCc1cc(C)ccc1OCCOCCn1ccnc1,1,-3,0,66*,-2,3,
CCOc1ccc(-n2cc(O)c(C(=O)OC)c2C)cc1,-1,-8,0,20,nt,nt,
COc1ccc(C=O)cc1OC(=O)Cc1ccccc1,1,3,0,4,nt,nt,
CCNc1cc(C)nc(N2CCN(C(=O)c3cccc(OC)c3)CC2)n1,-2,7,0,59*,-1,-2,
Cc1c(-c2ccccc2)c(=O)oc2ccc(O)cc12,-1,-3,0,80*,10,10,
N[C@H]1CCC[C@H](C(=O)Nc2cccc3c(=O)[nH]cnc23)C1,0,3,0,54*,26,11,
CC(C)(C)C(=O)COC(=O)c1ccc(S(C)(=O)=O)c([N+](=O)[O-])c1,1,2,0,4,nt,nt,
Cc1cc2c(cc1C)-c1nc3ccccc3cc1C2=O,-3,-30,0,4,nt,nt,
O=C1NC2=C(C(=O)N(CCO)C2)C(c2ccc(F)c(F)c2)N1 (centres undefined),-1,5,0,11,nt,nt,
Clc1ccccc1CN1CCC(N2CCCCC2)CC1,-1,6,0,-4,nt,nt,
CCn1c2ccccc2c2cc(CN3CCN(Cc4ccccc4[N+](=O)[O-])CC3)ccc21,-1,-8,0,65*,0,-6,
COc1ccc(CN2CCN(Cc3cccc(F)c3)CC2)cc1OC,-1,3,0,64*,19,18,
CC(=O)N1CCOc2cc(S(=O)(=O)NC3CCCCCC3)c(C)cc21,2,4,0,-8,nt,nt,
CCn1c(=O)c(-c2ccccc2)c(O)c2ccccc21,-2,0,0,7,nt,nt,
CCOC(=O)N1CCc2c(sc(NC(=O)C(C)(C)C)c2C#N)C1,0,-13,0,-4,nt,nt,
CCOc1ccc(CN2CCN(Cc3cccnc3)CC2)cc1,1,2,0,55*,35*,9,AlphaScreen DR=>5.8
COc1cccc(CN2CCC(N3CC(C)OC(C)C3)CC2)c1OC (centres undefined),1,-5,0,87*,-22,-3,
CCCOC(=O)c1c(NC(=O)c2cc(-c3ccc(CC)cc3)nc3ccccc23)sc2c1CCCCC2,1,5,0,1,nt,nt,
CCOC(=O)c1c(NC(=O)c2cc(-c3ccccc3C)nc3ccccc23)sc2c1CCCCCC2,-1,2,0,69*,7,6,
c1ccc(-c2ccccc2OCCCN2CCNCC2)cc1,-1,-2,0,64*,-2,10,
CCOc1cc(CN2CCN(Cc3cccnc3)CC2)ccc1OC,0,0,1,74*,-9,-1,
SMILES,GPR151 ag,TEAD-YAP block,FBW7 activator,MITF primary,MITF inh conf,AS interf ctr,others
O=C(CN1CCCCCC1)Nc1c2c(nc3c1CCC3)CCCC2,1,-4,0,58*,-5,-4,
COc1ccc(S(=O)(=O)CCC(=O)Nc2nc3ccc(OC)cc3s2)cc1,1,-19,0,54*,28*,-4,
CN(CCc1ccccn1)Cc1ccc(F)c(Br)c1,-1,8,0,68*,-9,-6,
COc1cc(OC)c(NC(=O)NCCNc2nc(C)cc(N3CCCCC3)n2)cc1Cl,-1,10,0,2,nt,nt,
O=C(OCc1ccc([N+](=O)[O-])cc1Cl)c1ccc(Br)o1,0,10,0,15,nt,nt,
Cc1nc2ccccc2n1CC1CCN(C(=O)CN2C(=O)CCC2=O)CC1,0,-2,0,65*,5,22,
Cc1cccc(C(C)(C)C)c1OCCN1CCOCC1,0,6,0,80*,5,10,
CC(=O)Nc1ccc(NC(=O)c2csc(-c3ccc(C(=O)NC4CC4)cc3)n2)cc1,0,1,0,7,nt,nt,
CCOC(=O)c1ccc(N2C(=O)CC(NCC34CC5CC(CC(C5)C3)C4)C2=O)cc1 (centres undefined),0,2,0,9,nt,nt,
CCCCNCCOCCOc1ccc(Br)cc1C,1,0,0,72*,2,8,
c1ccc(Oc2ccc(Nc3nccn4c(-c5ccoc5)cnc34)cc2)cc1,2,-4,0,-4,nt,nt,
O=C1OC(OC(=O)c2ccco2)C(Nc2ccccc2)=C1Cl (centres undefined),-1,-2,0,71*,-25,-7,
COc1ccc(OC)c(CN2CCN(Cc3ccco3)CC2)c1,1,-4,0,79*,10,13,
CCOC(=O)c1cnc(-n2[nH]c3c(c2=O)CCCC3)[nH]c1=O,-2,8,0,88*,47*,64*,
COc1ccc(C(=O)CSc2nc3sc4c(c3c(=O)n2-c2ccccc2)CCC4)cc1OC,1,14,0,-2,nt,nt,
Cc1ncc(CO)c(/C=N/NC(N)=S)c1O,0,0,0,105*,6,27,
O=C(c1cccc(F)c1)N1CCN(Cc2ccncc2)CC1,-2,-7,1,78*,64*,-6,AlphaScreen DR=>5.7
Cc1cc(C)c2c(N)c(-c3nc4ccccc4[nH]3)sc2n1,-4,-42,0,-4,nt,nt,
CCCCOc1ccc(C(=O)Nc2ccc(C(C)=O)cc2)cc1,-1,3,0,-14,nt,nt,
Cn1c(Nc2nc(NCCc3ccc(O)cc3)c3ncn(-c4ccccc4)c3n2)nc2ccccc21,-4,19,1,1,nt,nt,
Cc1ccccc1CN1CCN(C2CCCC(C)C2)CC1 (centres undefined),-1,-6,0,76*,-15,4,
COc1ccccc1Nc1cc(N(C)C)c2nonc2c1[N+](=O)[O-],1,-1,0,-5,nt,nt,
COCCn1nnnc1C(c1ccc(Cl)cc1)N1CCSCC1 (centres undefined),0,-9,0,66*,10,12,
CC(=O)NC(c1ccc(C)cc1)c1cc([N+](=O)[O-])c2cccnc2c1O (centres undefined),1,-10,-1,31,nt,nt,
O=C1N[C@H](CO)C(=O)N2CCN(C(=O)NCc3ccccc3)C[C@H]12,-1,2,0,81*,75*,-12,AlphaScreen DR=>6.5
SMILES,GPR151 ag,TEAD-YAP block,FBW7 activator,MITF primary,MITF inh conf,AS interf ctr,others
O=C(c1ccc(F)cc1)N1CCN(Cc2cccc(F)c2)CC1,1,4,0,58*,4,4,
O=C(NCc1cccc(F)c1)N[C@H]1C[C@H]2C(=O)N3CCC[C@H]3C(=O)N2C1,3,7,0,7,nt,nt,
COCCn1c(N2CCNCC2)nc2c1c(=O)[nH]c(=O)n2C,1,1,0,0,nt,nt,
CN1CCN(CCNC(=O)c2cccc(CN(C(=O)c3nc4ccc(-c5cn[nH]c5)cc4s3)C3CC3)c2)CC1,0,50*,2,78*,72*,-14,AlphaScreen DR=>6.5
O=C(c1ccccc1)N1CCN(CC(O)COCc2ccccc2)CC1 (centres undefined),0,-5,0,56*,11,10,
COc1cc(C2C(C(=O)Nc3ccc(C)cn3)=C(C)NC3=C2C(=O)CC(C)(C)C3)cc(OC)c1OC (centres undefined),-1,0,0,17,nt,nt,
